Each structure is given as a SMILES string. About 79,000 compounds went through this panel and 15% of them were active in at least one assay; those are over-represented in the sample as a whole. A number with no mark means an inactive call. Calls of active or inactive are those of the source. Cut-off read from the data, not from the text of the source: active = growth inhibition above about 70%; inactive = the rest.

These results are taken from PubChem BioAssay (NCI).

The test in a line: NCI Yeast Anticancer Drug Screen. Data for the mec2-1 strain (AID 157). The following applies: S. cerevisiae mec2-1 strain, at 50.0 µM, active compounds read high. Summed up: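 Each compound was tested on mec2-1 yeast, a strain altered in DNA damage repair or cell cycle control. Growth inhibition is reported relative to vehicle.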
On to `CCN(/N=C1\CC2C=CCN(C2)C(=O)Cc2c1[nH]c1ccccc21)S(=O)(=O)c1ccc(C)cc1` (stereo not given), for which the growth inhibition was 12.1%.
The figure for `O=C(O)C1CCCCC1C(=O)O.[NH-]C1CCC1.[NH2-].[Pt+2]` (stereo not given) is 99.3% (active); for `COC(=O)CCCN1C(=O)c2ccccc2C1=O` it is -12.7%.
Take `COC(=O)N/N=C/c1ccc(NC(C)=O)cc1`: the growth inhibition was 0%.
Regarding `O=C1c2cc(Cl)ccc2OCC1Cl` (stereo not given), the growth inhibition is 22.2%.
Under `O=C1C(Cl)N(c2ccc(Cl)cc2Cl)C1c1c[nH]c2ccccc12` (stereo not given) stands -13.9%; under `CCOC(=O)CNc1nnnn1C1OC(CO)C(O)C1O` (stereo not given), -13.1%.
With `Cc1cc(-c2ccccc2)c(C#N)c(=O)[nH]1`, the growth inhibition was 12.2%.
Regarding `COc1ccc(C(=O)N/N=C/c2ccccc2)cc1`, the growth inhibition was -10.8%.
Consider `CCCC=NCCCC`, for which the growth inhibition is -7.55%.
With `CCOP(=O)(OCC)/C(C#N)=C\c1ccc(N(C)C)cc1`, the growth inhibition was 6.3%.
The figure for `Nc1ccc(Cl)cc1[N+](=O)[O-]` is -3.75%; for `C[C@@]12C[C@@H](c3ccccc3O1)N1CCCSC1=N2` it is -16%; for `c1ccc2c(C3CO3)c3ccc4ccccc4c3cc2c1` (stereo not given) it is 99.5% (active).
Under `Cc1cccc(C)c1NC(=O)C(=O)Cc1nc2ccccc2s1` stands -0.45%; under `CC(=O)[C@@]1(O)CC[C@H]2[C@@H]3C[C@H](C)C4=CC(=O)CC[C@]4(C)[C@H]3[C@@H](O)C[C@@]21C`, -8.8%.
Under `C#[N+]CCOP(=O)(OCC1OC(n2cc(C)c(=O)[nH]c2=O)CC1N=[N+]=[N-])O[C@H]1CC[C@@]2(C)C(=CC[C@H]3[C@@H]4CC[C@H](C(C)CCCC(C)C)[C@@]4(C)CC[C@@H]32)C1` (stereo not given in full) stands -30.1%; under `COc1c(OCC(O)CN2CCCCC2)c2c(C)coc2c2ccoc12` (stereo not given), 18.6%.
Regarding `O=C(CCN1CCOCC1)Nc1ccc(F)cc1F`, the growth inhibition was 3.35%.
Under `CC(C)(Oc1ccc2c(=O)cc(-c3ccc(Cl)cc3)oc2c1)C(=O)Nc1c(Cl)cccc1Cl` stands -20.1%; under `COc1ccc(C2=C(Cl)c3cc(OC)c(OC)cc3C2Cl)cc1OC` (stereo not given), 18.6%; under `CC(=O)Oc1cccc2ccccc12`, -25.5%.
`O=C(Nc1cccc(O)c1)OC1CCCCC1`: the growth inhibition is 6.05%.
`O=C(c1ccco1)N(C(=S)N1CCN(c2ccccc2)CC1)C1CCCCC1`: the growth inhibition was 25.4%.
`CS/C(c1ccccc1)=[N+](/C)[O-]`: the growth inhibition was 16.5%.
As to `CCN(CC)c1ccccc1S(=O)(=O)O`, the growth inhibition is -5.3%.
In the case of `Clc1ccc(/C=C/c2nc3ccccc3s2)cc1Cl`, the growth inhibition was -23.6%.
Regarding `O=C(O)/C=C\c1cc2c(cc1[N+](=O)[O-])OCO2`, the growth inhibition was -5.3%.
In the case of `CCN(Cc1cc(Nc2ccnc3cc(Cl)ccc23)ccc1O)C(=O)N1CCN(C)CC1`, the growth inhibition was 6.1%.
As to `C(=C\c1ccccn1)/c1ccc(/C=C/c2ccccn2)cc1`, the growth inhibition is 18.6%.
Take `COC(=O)c1nc2c(N)nc(-c3ccccc3)nc2nc1N`: the growth inhibition is -7.4%.
Regarding `O=C=Nc1ccc(Cc2ccc(N=C=O)cc2)cc1` (tested in a mixture with another compound), the growth inhibition is -1.5%.
As for `Cc1ccccc1N(CC1CO1)CC1CO1` (stereo not given), the growth inhibition is -18.1%.
`COc1cc2c3c(c1)SC(C)C(=O)N3CCN2` (stereo not given): the growth inhibition was -19.9%.
On to `Cc1cccc(N=C(Nc2cccc(C)n2)Nc2cccc(C)n2)n1`, for which the growth inhibition is 15.8%.
Turning to `CCOC(=O)COc1cc2c(cc1C(C)c1cc(OC)c(OC)c(OC)c1)OCO2` (stereo not given), the growth inhibition was 2.2%.
`O=C(N/C(=C\c1ccccc1[N+](=O)[O-])c1nc2ccccc2[nH]1)c1ccccc1`: the growth inhibition is -1.45%.
Take `Oc1ccc(C=NCCN=Cc2ccc(O)cc2)cc1`: the growth inhibition is -17.4%.
In the case of `NC(=O)NC(c1ccc(O)cc1)c1cc2c(cc1O)OCO2` (stereo not given), the growth inhibition is 1.9%.
The figure for `C/C(=N/C(=O)NN)c1ccc(Cl)cc1` is -7.9%.
